FLuc modulator: qHTS profiling assay for firefly luciferase inhibitor/activator using purifed enzyme and Km concentrations of substrates (counterscreen for miR-21 project); 360,000 compounds, 6.9% hits; purified FLuc, Km substrates, luminescence inhibition; Potency, µM (top dose mostly 57.5 µM), actives largely listed as inhibitors; further: nearly all actives have a fitted effect of over 55% in size
Target sequence (P08659 whole entry, looked up): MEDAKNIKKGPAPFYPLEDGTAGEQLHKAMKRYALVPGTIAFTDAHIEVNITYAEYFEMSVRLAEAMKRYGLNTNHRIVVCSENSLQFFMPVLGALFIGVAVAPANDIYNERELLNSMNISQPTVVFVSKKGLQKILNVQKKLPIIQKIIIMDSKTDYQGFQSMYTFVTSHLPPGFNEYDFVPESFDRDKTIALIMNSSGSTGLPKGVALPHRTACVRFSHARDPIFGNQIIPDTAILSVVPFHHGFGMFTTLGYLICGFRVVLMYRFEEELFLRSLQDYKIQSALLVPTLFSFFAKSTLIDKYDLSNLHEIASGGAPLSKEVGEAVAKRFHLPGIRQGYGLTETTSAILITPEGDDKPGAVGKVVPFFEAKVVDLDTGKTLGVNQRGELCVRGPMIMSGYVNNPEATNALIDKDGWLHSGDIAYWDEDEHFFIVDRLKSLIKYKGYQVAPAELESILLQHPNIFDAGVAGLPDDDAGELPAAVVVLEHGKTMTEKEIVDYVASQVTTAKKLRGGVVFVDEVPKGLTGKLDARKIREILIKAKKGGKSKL
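Biochemical qHTS of compounds, final roughly 60 µM downward over six points, against 10 nM purified firefly luciferase using Km concentrations of substrates (10 uM D-luciferin, 10 uM ATP) in Tris acetate pH 7.5 buffer; luminescence output.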
Rab9 prom act: qHTS Assay for Rab9 Promoter Activators; 320,000 compounds, 2.8% hits; Potency, µM (titrated, usually from 9.22 µM), usual class: activators; Huh7 Rab9 promoter-luciferase reporter, luminescence, 24 h; further: nearly all actives have a fitted effect of over 60% in size
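Measured in stably transfected Huh7 cells bearing a Rab9 promoter–luciferase construct: 24 h compound treatment at 37 °C, followed by luminescence detection.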
KinaseGlo FLuc: Counterscreen for Luciferase (Kinase-Glo TM) Inhibition. Kinase-Glo luciferase, ATP luminescence, 8 min. Luciferin 4-monooxygenase (Photuris pensylvanica), Q27757. Potency, µM (highest dose often 38.3 µM), usual class: inhibitors. 200,000 compounds, 0.28% hits; further: nearly all actives have a fitted effect of over 60% in size
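Substrate mix (final 50 mM imidazole pH 7.2, 50 mM KCl, 7 mM MgCl2, 10 uM ATP, 0.01% Tween 20, 0.05% BSA) plus pin-tool compound, then Kinase-Glo detection mix; 8 min ambient, luminescence read.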
SMN2 splice enh: qHTS Assay for Enhancers of SMN2 Splice Variant Expression; HEK293 SMN2-luciferase splicing reporter, luminescence, 30-36 h; Potency, µM (highest dose often 46.1 µM), usual class: activators; 210,000 compounds, 2.8% hits; AID 1458, 2008; further: nearly all actives have a fitted effect of over 55% in size
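HEK293 cells carry an SMN2 minigene-luciferase reporter in which exon 7 inclusion puts luciferase in frame. Cells were seeded at 2000 cells/well, attached for 10-12 hours, then exposed to compounds for 30-36 hours at 37C before ONE-Glo luminescence.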
NPC1 promoter act: qHTS Assay for NPC1 Promoter Activators | Huh7 NPC1 promoter luciferase reporter, 24 h | Potency, µM (highest dose often 9.22 µM), usual class: activators | 320,000 compounds, 2.4% hits | AID 485313, 2010; further: nearly all actives have a fitted effect of over 60% in size
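Huh7 cells stably carrying NPC1 promoter–luciferase, plated in Opti-MEM with 10% FBS for 2 h, were exposed to compound in DMSO for 24 h at 37 °C; luciferase reagent was added for 10 min and luminescence read.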
ELG1 genotoxic: qHTS screen for small molecules that induce genotoxicity in human embryonic kidney (HEK293T) cells expressing luciferase-tagged ELG1. 330,000 compounds, 1.3% hits. Potency, µM (top dose mostly 46 µM), actives largely listed as activators. AID 504466, 2011. HEK293T ELG1-luciferase reporter, luminescence, 16 h; further: nearly all actives have a fitted effect of over 60% in size
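HEK293T cells expressing luciferase-tagged ELG1 were treated with compound or DMSO for 16 hr at 37°C. Luciferase activity was then read after 30 min with ONE-Glo at room temperature; rising signal flags genetic stress.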
Numbers stand for hits; - = inactive; ? = inconclusive; . = no result shown; [ ] = another dose, or the depositor's remark. Only some compounds are listed: those with a hit (about 7.5% of all), similar ones and a draw of the others. The call rests on the fitted dose curve; in most records, active means well fitted curve in the direction sought with a large enough effect; inconclusive means small, poorly fitted or top-dose-only effect, or another doubt; inactive means no such curve, though single readings can be large; an effect the other way counts as inactive or inconclusive.

SMILES	FLuc modulator	Rab9 prom act	KinaseGlo FLuc	SMN2 splice enh	NPC1 promoter act	ELG1 genotoxic
COCCCNC(=O)c1cnn(-c2ccccc2Cl)c1C1CCN(C(=O)OC(C)(C)C)CC1	-	.	.	.	.	.
COCCNC(=O)c1ccc2c(c1)N(Cc1ccc(C(F)(F)F)cc1)C(=O)c1ccccc1S2	-	.	.	-	.	.
CC1CCN(C(=O)c2cc(-c3ccc(Cl)cc3)on2)CC1	6µM	.	.	-	.	.
Cc1ccc(NC(=O)c2cnc(SCC(=O)N3CCOCC3)n(C)c2=O)cc1C	15µM	.	.	.	.	.
O=C(Nc1cccnc1)Nc1ccc(Br)cc1Cl	-	-	-	-	-	-
Cn1c(SCc2ccccc2F)nnc1-c1ccccn1	?	2.24µM	-	11.2µM	3.98µM	?
CC(=O)N/N=C(/C)c1ccc(NC(=O)c2csc(C)c2C)cc1	10.7µM	1.41µM	.	.	2.82µM	11.6µM
Cc1cc2nc(C)c(Cl)c(=O)n2[nH]1	-	-	-	-	-	-
O=C(Nc1ccc2nc(-c3ccccc3)[nH]c2c1)c1cccs1	5.36µM	?	-	-	-	?
COc1cc(C=O)ccc1OCC(=O)N1CCOCC1	-[2.3 µM]	-	-	-	-	-
NNC(=O)c1cccc(COc2ccccc2Br)c1	7.6µM	0.89µM	-	13µM	0.35µM	?
CN(/N=C/c1ccc2c(c1)OCO2)c1ccccc1	6.7µM	2.8µM	-	20µM	4µM	?
COCCn1c(=S)[nH]c2cc(C(=O)N(CCO)Cc3ccccc3)ccc2c1=O	-	-	.	.	-	-
COc1ccc2c(c1)oc(=O)c1ccccc12	?	-	-	-	-	-
CCCOC(=O)c1ccc(NC(=O)Cc2csc(C)n2)cc1	-	.	.	.	.	.
O=C(Nc1c[nH]c(=O)[nH]c1=O)c1ccc2c(c1)C(=O)N(c1cccc([N+](=O)[O-])c1)C2=O	-	-	.	.	-	-
O=C(Nc1ccc(Oc2ccccc2)cc1)C1CCCO1 (centres undefined)	?	?	-	-	?	-
CCCc1ccc(OC(=O)c2ccc(O)cc2Cl)cc1	2.39µM	1µM	-	?	2µM	?
Cn1c(SCc2ccc(F)cc2)nnc1-c1ccccn1	?	2.24µM	-	?	4.47µM	?
COc1ccc(CN(C(=O)c2cc3ccccc3oc2=O)C2CCCCC2)cc1OC	27µM	-	-	-	-	-
Cc1ccc(C2=Nc3ccccc3N(CC(=O)Nc3ccccc3C)C(=O)C2)cc1C	11µM	.	.	.	.	.
Oc1c(Cl)cc(Cl)cc1C=Nc1cc(C(F)(F)F)ccc1N1CCc2ccccc2C1	1.9µM	?	.	.	?	?
CCCC(=O)NC(=S)Nc1cccc(NC(=O)c2ccc(Cl)cc2Cl)c1	13µM	-	.	.	-	-
CCOc1ccc(-c2nc3c(C#N)c[nH]n3c2NC2CCCCC2)cc1	-	.	.	.	.	.
Cc1cccc(/C(N)=N/OC(=O)COc2ccccc2Cl)c1	19µM	-	-	?	-	?
SMILES	FLuc modulator	Rab9 prom act	KinaseGlo FLuc	SMN2 splice enh	NPC1 promoter act	ELG1 genotoxic
O=C(Nc1ccc(-c2nc3ccccc3o2)cc1)C1CCCO1 (centres undefined)	1.3µM	0.45µM	-	7.9µM	0.32µM	?
O=Cc1cn(-c2ccccc2)nc1-c1ccccc1	12µM	-	.	.	-	-
COc1ccc(Oc2ncc3nc(-c4cc(F)cc(F)c4)c(=O)n(C)c3n2)cc1	.	.	-	-	.	.
O=C(Nc1ccc2nc(SCC(=O)N3CCCC3)sc2c1)c1ccccc1	-	.	.	.	.	.
COc1ccccc1CC(=O)Nc1cccc2c1CCCC2	-	-	-	4.5µM	-	-
CCOc1ccc(NC(=O)C(C)Oc2ccc(C#N)cc2)cc1S(=O)(=O)N1CCCC1 (centres undefined)	-	-	.	.	-	-
COc1ccc(-c2cn3nc(SCC(=O)Nc4cc(C)cc(C)c4)ccc3n2)cc1	3.79µM	.	.	.	.	.
COc1ccccc1/C=C/C(=O)Nc1cccnc1Cl	27µM	-	.	.	?	-
Cc1nc2nc(-c3cccnc3)nn2c(C)c1Cl	-	-	?	.	-	?
CCN(CC)c1ccc(C=Nc2ccc(C)cc2C)c(O)c1	3.38µM	?	-	.	-	-
Fc1ccc2nc(Nc3nc4cc5c(cc4s3)OCCO5)sc2c1	?	2.8µM	-	?	2.8µM	?
O=c1c2ccccc2c(C=NC2CCN(Cc3ccccc3)CC2)c(O)n1Cc1ccc2c(c1)OCO2	-	-	-	-	-	-
COc1ccc(-c2cn3c(C)c(C(=O)Nc4ccncc4)sc3n2)cc1	?	-	-	-	-	-
COc1ccc2nc3ccccc3nc2c1N	4.78µM	3.16µM	.	.	2.24µM	18.3µM
O=C(N/N=C/c1c[nH]c2ccccc12)c1ccn(Cc2ccc(Cl)cc2Cl)n1	?	-	-	-	-	-
C[C@@H](/C=C\c1cccc(Oc2ccc(F)cc2)c1)N(O)C(N)=O	.	.	-	.	.	.
COc1cc(-c2noc(-c3ccc(N(C)C)c([N+](=O)[O-])c3)n2)cc(OC)c1OC	15µM	.	.	.	.	.
CCCc1cc(=O)oc2c3c(ccc12)OCN(Cc1ccccc1OC)C3	-	.	.	.	.	.
NS(=O)(=O)c1ccc(NC(=O)c2csnn2)cc1	-	.	.	.	.	.
CCc1ccc(CN(C(=O)c2cc3ccccc3oc2=O)C2CCS(=O)(=O)C2)cc1 (centres undefined)	19µM	4µM	-	18µM	2.8µM	?
CC(C)S	.	.	.	-	.	.
COc1ccc(-n2nc(C(=O)NCC(=O)N3CCCCC3)c3ccccc3c2=O)cc1	3.01µM	-	.	.	-	-
Cc1ccc(NC(=O)C(C)[n+]2ccccc2)cc1[N+](=O)[O-] (centres undefined)	-	-	-	28µM	-	-
Cc1noc(C)c1S(=O)(=O)N(C)C[C@H]1Oc2c(NS(=O)(=O)c3cn(C)cn3)cccc2C(=O)N([C@H](C)CO)C[C@@H]1C	.	.	.	.	.	-
Cc1cc(N/C=C/C(=O)c2ccccc2)ccc1Br	0.48µM	3.2µM	.	.	?	?
SMILES	FLuc modulator	Rab9 prom act	KinaseGlo FLuc	SMN2 splice enh	NPC1 promoter act	ELG1 genotoxic
Cc1cc(=O)nc2c3ccccc3n(C(C)C(=O)NCCN3CCOCC3)n12 (centres undefined)	-	-	.	.	-	-
O=C(NNC(=S)NC1CCCCC1)c1cccs1	-	?	-	-	-	-
O=C(c1cc2ccccc2o1)N(Cc1nnc(-c2ccccc2Cl)o1)C1CC1	30µM	-	.	.	-	21µM
Cn1cccc1C(=O)NC(=O)COC(=O)c1ccc(O)cc1	-	-	-	-	-	-
Cc1cccc(NC(=O)Nc2cc(C)cc(C)n2)c1	1.5µM	1.3µM	-	5µM	2.2µM	?
CCOC(=O)CNC(=O)Nc1nnc(-c2ccc(OCC)cc2)o1	12µM	-	-	-	-	-
Cc1ccc2nc(C)cc(N/N=C/c3cccnc3)c2c1	-	-	-	.	-	-
